Laboratory results as given in PubChem BioAssay AID1159580 (chemical genetic matrix, 2015).
Screen size: about 5,500 compounds; about 2,000 (36%) were called active. Inconclusive results (about 18%) are left out. No stated cut-off is given here; in the data, active means normalized growth mostly below about 0.91 (no sharp cut-off); inconclusive means no clear call, values can overlap the other calls; inactive means mostly above about 0.92. Some of the results follow.

Test: chemical genetic growth profiling, strain panel (AID 1159580);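 further: tested at 20 µM; growth read once vehicle control cultures reached saturation at 30 °C; 1 = growth at the plate median or of vehicle wells; lower values mean less growth of the strain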
Settings: growth OD
[1] = S. cerevisiae deletion strains, locus YHR030C, strain SLT2, active compounds read low

Measured: normalized growth

O=C1ON=C(CSc2ccccc2)/C1=C/c1ccc(Cl)cc1
active: S. cerevisiae deletion strains, locus YAL013W, strain DEP1, active compounds read low 0.0593 | S. cerevisiae deletion strains, locus YBR229C, strain ROT2, active compounds read low 0.0605 | S. cerevisiae deletion strains, locus YDL101C, strain DUN1, active compounds read low 0.0787 | S. cerevisiae deletion strains, locus YDR150W, strain NUM1, active compounds read low 0.0599 | S. cerevisiae deletion strains, locus YEL061C, strain CIN8, active compounds read low 0.215 | S. cerevisiae deletion strains, locus YGR078C, strain PAC10, active compounds read low 0.0528 | S. cerevisiae deletion strains, locus YGR229C, strain SMI1, active compounds read low 0.522 | [1] 0.0755 | S. cerevisiae deletion strains, locus YHR087W, strain rtc3, active compounds read low 0.0592 | S. cerevisiae deletion strains, locus YJR043C, strain POL32, active compounds read low 0.0516 | S. cerevisiae deletion strains, locus YJR075W, strain HOC1, active compounds read low 0.0832 | S. cerevisiae deletion strains, locus YKL190W, strain CNB1, active compounds read low 0.201 | S. cerevisiae deletion strains, locus YLR039C, strain RIC1, active compounds read low 0.283 | S. cerevisiae deletion strains, locus YLR058C, strain SHM2 (second series), active compounds read low 0.0598 | S. cerevisiae deletion strains, locus YLR085C, strain ARP6, active compounds read low 0.0742 | S. cerevisiae deletion strains, locus YLR262C, strain YPT6, active compounds read low 0.324 | S. cerevisiae deletion strains, locus YML094W, strain GIM5, active compounds read low 0.343 | S. cerevisiae deletion strains, locus YMR219W, strain ESC1, active compounds read low 0.0677 | S. cerevisiae deletion strains, locus YMR263W, strain SAP30, active compounds read low 0.0516 | S. cerevisiae deletion strains, locus YNL153C, strain GIM3, active compounds read low 0.0589 | S. cerevisiae deletion strains, locus YNL298W, strain CLA4 (second series), active compounds read low 0.155 | S. cerevisiae deletion strains, locus YNL322C, strain KRE1, active compounds read low 0.0609 | S. cerevisiae deletion strains, locus YNR030W, strain Alg12, active compounds read low 0.101 | S. cerevisiae deletion strains, locus YPL055C, strain LGE1, active compounds read low 0.0724 | S. cerevisiae deletion strains, locus YPL241C, strain CIN2, active compounds read low 0.0913 | S. cerevisiae deletion strains, locus YPR135W, strain CTF4, active compounds read low 0.161 | S. cerevisiae strains, strain wild type, active compounds read low 0.337

COc1cccc2c1C(=O)c1c(O)c3c(c(O)c1C2=O)C[C@@](O)(C(=O)CO)C[C@@H]3OC1C[C@H](N)[C@H](O)[C@H](C)O1 (stereo not given in full)
inactive: S. cerevisiae deletion strains, locus YBR171W, strain sec66, active compounds read low 0.928 | S. cerevisiae deletion strains, locus YDR392W, strain spt3, active compounds read low 0.919 | S. cerevisiae deletion strains, locus YGL173C, strain kem1, active compounds read low 1.01 | S. cerevisiae deletion strains, locus YPL106C, strain sse1, active compounds read low 1.14
active: S. cerevisiae deletion strains, locus YAL021C, strain ccr4, active compounds read low 0.166 | S. cerevisiae deletion strains, locus YAL026C, strain drs2, active compounds read low 0.696 | S. cerevisiae deletion strains, locus YAL030W, strain snc1, active compounds read low 0.691 | S. cerevisiae deletion strains, locus YBL061C, strain skt5, active compounds read low 0.708 | S. cerevisiae deletion strains, locus YBR009C, strain hhf1, active compounds read low 0.282 | S. cerevisiae deletion strains, locus YBR023C, strain chs3, active compounds read low 0.676 | S. cerevisiae deletion strains, locus YBR231C, strain swc5, active compounds read low 0.342 | S. cerevisiae deletion strains, locus YBR279W, strain paf1, active compounds read low 0.681 | S. cerevisiae deletion strains, locus YCL011C, strain gbp2, active compounds read low 0.636 | S. cerevisiae deletion strains, locus YCL016C, strain dcc1, active compounds read low 0.37 | S. cerevisiae deletion strains, locus YCL069W, strain vba3, active compounds read low 0.718 | S. cerevisiae deletion strains, locus YCR088W, strain abp1, active compounds read low 0.767 | S. cerevisiae deletion strains, locus YDL005C, strain med2, active compounds read low 0.701 | S. cerevisiae deletion strains, locus YDL040C, strain nat1, active compounds read low 0.762 | S. cerevisiae deletion strains, locus YDR001C, strain nth1, active compounds read low 0.878 | S. cerevisiae deletion strains, locus YDR069C, strain doa4, active compounds read low 0.595 | S. cerevisiae deletion strains, locus YDR137W, strain rgp1, active compounds read low 0.572 | S. cerevisiae deletion strains, locus YDR159W, strain sac3, active compounds read low 0.221 | S. cerevisiae deletion strains, locus YDR195W, strain ref2 1.23 [resistant] | S. cerevisiae deletion strains, locus YDR297W, strain sur2, active compounds read low 0.606 | S. cerevisiae deletion strains, locus YDR334W, strain swr1, active compounds read low 0.337 | S. cerevisiae deletion strains, locus YDR335W, strain msn5, active compounds read low 0.431 | S. cerevisiae deletion strains, locus YEL003W, strain gim4, active compounds read low 0.603 | S. cerevisiae deletion strains, locus YEL037C, strain rad23, active compounds read low 0.864 | S. cerevisiae deletion strains, locus YEL061C, strain CIN8 (second series), active compounds read low 0.607 | S. cerevisiae deletion strains, locus YER015W, strain faa2, active compounds read low 0.49 | S. cerevisiae deletion strains, locus YER016W, strain bim1, active compounds read low 0.481 | S. cerevisiae deletion strains, locus YER111C, strain swi4, active compounds read low 0.766 | S. cerevisiae deletion strains, locus YER155C, strain BEM2 (second series), active compounds read low 0.515 | S. cerevisiae deletion strains, locus YFR010W, strain ubp6, active compounds read low 0.65 | S. cerevisiae deletion strains, locus YGL167C, strain pmr1, active compounds read low 0.905 | S. cerevisiae deletion strains, locus YGL227W, strain vid30, active compounds read low 0.429 | S. cerevisiae deletion strains, locus YGL240W, strain doc1, active compounds read low 0.246 | S. cerevisiae deletion strains, locus YGL253W, strain hxk2, active compounds read low 0.247 | S. cerevisiae deletion strains, locus YHR013C, strain ard1, active compounds read low 0.35 | S. cerevisiae deletion strains, locus YHR027C, strain rpn1, active compounds read low 0.496 | [1] 0.778 | S. cerevisiae deletion strains, locus YHR079C, strain IRE1, active compounds read low 0.79 | S. cerevisiae deletion strains, locus YHR142W, strain chs7, active compounds read low 0.538 | S. cerevisiae deletion strains, locus YJL092W, strain hpr5, active compounds read low 0.691 | S. cerevisiae deletion strains, locus YJL095W, strain BCK1 (second series), active compounds read low 0.622 | S. cerevisiae deletion strains, locus YJL095W, strain BCK1, active compounds read low 0.781 | S. cerevisiae deletion strains, locus YJL115W, strain asf1, active compounds read low 0.319 | S. cerevisiae deletion strains, locus YJL129C, strain trk1, active compounds read low 0.138 | S. cerevisiae deletion strains, locus YJL154C, strain vps35, active compounds read low 0.732 | S. cerevisiae deletion strains, locus YJL164C, strain tpk1, active compounds read low 0.439 | S. cerevisiae deletion strains, locus YJL166W, strain qcr8, active compounds read low 0.302 | S. cerevisiae deletion strains, locus YJL187C, strain SWE1, active compounds read low 0.643 | S. cerevisiae deletion strains, locus YJR066W, strain TOR1, active compounds read low 0.787 | S. cerevisiae deletion strains, locus YKL160W, strain elf1, active compounds read low 0.56 | S. cerevisiae deletion strains, locus YKR026C, strain gcn3, active compounds read low 0.849 | S. cerevisiae deletion strains, locus YKR091W, strain srl3, active compounds read low 0.869 | S. cerevisiae deletion strains, locus YLL001W, strain dnm1, active compounds read low 0.545 | S. cerevisiae deletion strains, locus YLL026W, active compounds read low 0.623 | S. cerevisiae deletion strains, locus YLL041C, strain sdh2, active compounds read low 0.602 | S. cerevisiae deletion strains, locus YLR027C, strain aat2, active compounds read low 0.543 | S. cerevisiae deletion strains, locus YLR113W, strain HOG1, active compounds read low 0.779 | S. cerevisiae deletion strains, locus YLR221C, strain rsa3, active compounds read low 0.475 | S. cerevisiae deletion strains, locus YLR258W, strain gsy2, active compounds read low 0.565 | S. cerevisiae deletion strains, locus YLR262C, strain YPT6 (second series), active compounds read low 0.533 | S. cerevisiae deletion strains, locus YLR320W, strain mms22, active compounds read low 0.176 | S. cerevisiae deletion strains, locus YLR342W, strain FKS1, active compounds read low 0.622 | S. cerevisiae deletion strains, locus YLR357W, strain rsc2, active compounds read low 0.49 | S. cerevisiae deletion strains, locus YLR370C, strain arc18, active compounds read low 0.902 | S. cerevisiae deletion strains, locus YLR384C, strain iki3, active compounds read low 0.651 | S. cerevisiae deletion strains, locus YML120C, strain ndi1, active compounds read low 0.676 | S. cerevisiae deletion strains, locus YMR058W, strain fet3, active compounds read low 0.509 | S. cerevisiae deletion strains, locus YMR129W, active compounds read low 0.828 | S. cerevisiae deletion strains, locus YMR205C, strain PFK2, active compounds read low 0.513 | S. cerevisiae deletion strains, locus YMR231W, strain pep5, active compounds read low 0.246 | S. cerevisiae deletion strains, locus YNL071W, strain lat1, active compounds read low 0.272 | S. cerevisiae deletion strains, locus YNL183C, strain NPR1, active compounds read low 0.801 | S. cerevisiae deletion strains, locus YNL209W, strain ssb2, active compounds read low 0.656 | S. cerevisiae deletion strains, locus YNL248C, strain rpa49, active compounds read low 0.107 | S. cerevisiae deletion strains, locus YNL322C, strain KRE1 (second series), active compounds read low 0.886 | S. cerevisiae deletion strains, locus YNR049C, strain mso1, active compounds read low 0.798 | S. cerevisiae deletion strains, locus YOR001W, strain rrp6, active compounds read low 0.469 | S. cerevisiae deletion strains, locus YOR070C, strain gyp1, active compounds read low 0.569 | S. cerevisiae deletion strains, locus YOR080W, strain dia2, active compounds read low 0.627 | S. cerevisiae deletion strains, locus YOR083W, strain WHI5, active compounds read low 0.572 | S. cerevisiae deletion strains, locus YOR106W, strain vam3, active compounds read low 0.214 | S. cerevisiae deletion strains, locus YOR231W, strain MKK1, active compounds read low 0.815 | S. cerevisiae deletion strains, locus YOR265W, strain rbl2, active compounds read low 0.619 | S. cerevisiae deletion strains, locus YOR270C, strain vph1, active compounds read low 0.24 | S. cerevisiae deletion strains, locus YOR290C, strain snf2, active compounds read low 0.589 | S. cerevisiae deletion strains, locus YPL051W, strain arl3, active compounds read low 0.481 | S. cerevisiae deletion strains, locus YPL078C, strain atp4, active compounds read low 0.534 | S. cerevisiae deletion strains, locus YPL240C, strain hsp82, active compounds read low 0.544 | S. cerevisiae deletion strains, locus YPL256C, strain CLN2, active compounds read low 0.757
